Laboratory results reported in PubChem BioAssay (Tox21).
Results filed as inconclusive are left out. A call without a number means that no potency is given here. Calls of active or inactive are those of the source. Calls follow the shape of the dose curve; as a rule, active = well fitted cell-killing curve with a large enough effect in the repeat runs; inconclusive = weak or mixed curves, or effect the other way; inactive = flat fitted curve, though single readings scatter.

Assay: qHTS RealTime-Glo MT Cell Viability Assay in HEK293 cells - 16 hour (AID 1224872); also: nearly all actives have a fitted effect of over 50% in size
Conditions: RealTime-Glo luminescence; series mostly up to 76.8 µM
Text: National Center for Advancing Translational Sciences [NCATS]
NIH Chemical Genomics Center [NCGC]
U.S. Environmental Protection Agency [EPA]
National Institutes of Environmental Health Sciences [NIEHS]
National Toxicology Program [NTP]
U.S. Food and Drug Administration [FDA]
Measure of cell viability is critical in the cell-base assay. Analysis of cell viability is necessary for the characterization of cell responses to cytotoxic drugs and environmental stress. A RealTime-Glo MT Cell Viability Assay to monitor cell viability in real time of continues cell culture during 40 hours of compound treatment was used to screen Tox21 10K library compounds in Hek293 cells. The RealTime-Glo MT Cell Viability Assay is a nonlytic, homogeneous, bioluminescent method to measure cell viability in real time using a simple, plate-based method. The assay involves adding NanoLuc luciferase and a cell-permeant prosubstrate to cells in culture. Viable cells reduce the proprietary prosubstrate to generate a substrate for NanoLuc luciferase. This substrate diffuses from cells into the surrounding culture medium, where it is rapidly used by the NanoLuc Enzyme to produce a luminescent signal. The signal correlates with the number of viable cells, making the assay well suited for cytotoxicity studies.
Tox21 Assay Protocol Summary:
The mixture of Hek293 cell suspension and reagents were dispensed at 600cells/6 ul/well in 1536-well tissue culture treated black solid bottom plates using a Multidrop dispenser. After the assay plates were incubated at a 37 C/5% CO2 incubator for 5 hours, 23 nL of compounds dissolved in DMSO, positive and negative controls was transferred to the assay plate by a pintool work station. The plates were incubated at 37 C for 40 hours. The luminescence intensity were measured at 0h, 8h, 16h, 24h, 32h and 40h time points using ViewLux plate reader during compound treatment.
Potency is read from the fitted curve at half-maximal effect.

Row | SMILES | Potency
1 | CCN(CC)CCCC(C)Nc1c2ccc(Cl)cc2nc2ccc(OC)cc12 (stereo not given) | 4.25 µM (active)
2 | O=C(O)c1ccc(Cl)c(Cl)c1 | inactive
3 | CCCCN(CCCC)c1ccc(C(=O)c2ccccc2C(=O)O)c(O)c1 | inactive
4 | CN(C)[C@@H]1C(=O)C(C(N)=O)=C(O)[C@@]2(O)C(=O)C3=C(O)c4c(O)cccc4C[C@H]3C[C@@H]12 | inactive
5 | C=CC(=O)OCCn1c(=O)n(CCOC(=O)C=C)c(=O)n(CCOC(=O)C=C)c1=O | 11 µM (active)
6 | CC[C@H]1O[C@]2(CC[C@@H]1C)C[C@@H]1C[C@@H](C/C=C(\C)C[C@@H](C)/C=C/C=C3\CO[C@@H]4[C@H](O)C(C)=C[C@@H](C(=O)O1)[C@]34O)O2 | 38.5 µM (active)
7 | CC(C)(C)C(=O)OCOC(=O)[C@@H]1N2C(=O)[C@@H](NC(=O)[C@H](N)c3ccccc3)[C@H]2SC1(C)C | inactive
8 | CCN(CCC#N)c1ccc(N=Nc2c(Cl)cc([N+](=O)[O-])cc2Cl)cc1 | inactive
9 | CC/C(=C(\c1ccc(O)cc1)c1ccc(OCCN(C)C)cc1)c1ccccc1 | 24.6 µM (active)
10 | CCCCCCCCCCCCCCCCCC[N+](C)(C)C | 24.6 µM (active)
11 | [Cl][Bi]([Cl])([c]1ccccc1)([c]1ccccc1)[c]1ccccc1 | 4.87 µM (active)
12 | CN(C)CCCOC1(Cc2ccccc2)CCCCCC1 | inactive
13 | CCCCCCCC/C=C\CCCCCCCCOCCO | 3.19 µM (active)
14 | CCCCCCCC(=O)[O-].CCCCCCCC(=O)[O-].[Zn+2] | inactive
15 | C1CCCC1 | inactive
16 | COC(=O)C1=C(C)NC(C)=C(C(=O)OCC(C)C)C1c1ccccc1[N+](=O)[O-] (stereo not given) | 38.9 µM (active)
17 | Cc1oc(-c2ccccc2)nc1CCC(=O)c1ccc(CC2SC(=O)NC2=O)cc1 (stereo not given) | inactive
18 | CSc1cnc(C)cn1 | inactive
19 | CCCCCCCC/C=C/CCCCCCCC1=NCCN1CCO | 21.9 µM (active)
20 | NC(=O)N1C(=O)C(C(=O)c2cc(Cl)cs2)c2cc(F)c(Cl)cc21 (stereo not given) | inactive

Row | SMILES | Potency
21 | O=C1CCCCCN1SSN1CCCCCC1=O | inactive
22 | CSc1ccc(/C=C2/C(C)=C(CC(=O)O)c3cc(F)ccc32)cc1 | inactive
23 | O=S1(=O)CC(Cl)(Cl)C(Cl)(Cl)C1 | 4.9 µM (active)
24 | Cc1cc(O)c(C(C)(C)C)cc1C(C)(C)C | 19.5 µM (active)
25 | CCCCCCCCn1sc(Cl)c(Cl)c1=O | 3.47 µM (active)
26 | Cc1c(C)c2c(c(C)c1OC(=O)CCC(=O)O)CC[C@@](C)(CCC[C@H](C)CCC[C@H](C)CCCC(C)C)O2 | inactive
27 | Clc1ccc(C(Cn2ccnc2)OCc2ccc(Sc3ccccc3)cc2)c(Cl)c1 (stereo not given) | inactive
28 | CCCC(c1cc(C(C)(C)C)c(O)cc1C)c1cc(C(C)(C)C)c(O)cc1C | 24.8 µM (active)
29 | Cc1cccc(S(=O)(=O)O)c1C | inactive
30 | COC(=O)C1=C(C)NC(C)=C(C(=O)OCCc2ccc(N3CCN(C(c4ccccc4)c4ccccc4)CC3)cc2)C1c1cccc([N+](=O)[O-])c1 (stereo not given) | inactive
31 | C/C=C(\C)C(=O)OCc1ccccc1 | inactive
32 | Oc1c(Cl)cc(Cl)c2cccnc12 | inactive
33 | Cc1ccc2oc(CN(Cc3ccccc3)C(=O)Nc3c(F)cc(F)cc3F)c(-c3ccc(Cl)cc3)c2c1 | inactive
34 | Clc1ccc2nsnc2c1NC1=NCCN1 | inactive
35 | CCCCCCCCCCCCCCCC[N+](C)(C)CCN(Cc1ccc(OC)cc1)c1ncccn1 | 1.34 µM (active)
36 | CCCCC(CC)COP(=O)(O)OCC(CC)CCCC (stereo not given) | inactive
37 | CCCCCCCCCCCCc1ccc(O)cc1 | 38.9 µM (active)
38 | Cc1c(C)c2c(c(C)c1O)CCC(C)(COc1ccc(CC3SC(=O)NC3=O)cc1)O2 (stereo not given) | 43.6 µM (active)
39 | Nc1ccc2c3c(cccc13)-c1ccccc1-2 | 24.8 µM (active)
40 | CN(C)C(=O)C1(N2CCCCC2)CCN(CC[C@@]2(c3ccc(Cl)c(Cl)c3)CN(C(=O)c3ccccc3)CCO2)CC1 | 12.9 µM (active)
